TDP1 cell noCPT = qHTS for Inhibitors of human tyrosyl-DNA phosphodiesterase 1 (TDP1): qHTS in cells in absence of CPT; DT40 Tdp1-/- hTDP1 cells, no CPT, ATP luminescence, 48 h; AID 686978, 2013; actives 15% (n = 420,000); Potency, µM (top dose mostly 46.2 µM), without a hit: at the top dose activity change, negative = growth inhibition, most hits filed as inhibitors; also: potency is read from the fitted curve at half-maximal effect; % is scaled to controls: 0 for no effect and ±100 for the full control effect; nearly all actives have a fitted effect of over 55% in size
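Readout: luminescence from CellTiter-Glo after 30 min in the dark at RT. Cells: DT40 Tdp1-/- with stable hTDP1, 400/well. Exposure: compounds alone, ≥48 hr, 37 °C.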
DT40 TDP1 CPT = qHTS for Inhibitors of human tyrosyl-DNA phosphodiesterase 1 (TDP1): qHTS in cells in presence of CPT | chicken DT40 Tdp1-/-;hTDP1 cells + 20 nM CPT, ATP luminescence, 48 h | Potency, µM (series often up to 46.2 µM), inactives show at the highest dose activity change, negative = growth inhibition, usual class: inhibitors | actives 12% (n = 420,000); also: potency is read from the fitted curve at half-maximal effect; % is scaled to controls: 0 for no effect and ±100 for the full control effect; nearly all actives have a fitted effect of over 55% in size
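Cell growth measured by CellTiter-Glo luminescence after a minimum 48 h, 37 C compound exposure with 20 nM CPT in Tdp1-knockout DT40 cells stably expressing hTDP1, seeded 400/well; qHTS titration format.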
HepG2 viability = qHTS for Inhibitors of TGF-b: Cytotox Counterscreen; HepG2 CAGA-GFP viability, ATP luminescence, 18 h; Potency, µM (highest dose often 46.1 µM), for the others: at the top dose activity change, negative = cytotoxicity, usual class: cytotoxic; actives 0.76% (n = 410,000); AID 588856, 2011; also: potency is read from the fitted curve at half-maximal effect
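CellTiter-Glo luminescence gave cytotoxicity after 18 hours at 37 degrees C. The cells were HepG2 CAGA-GFP in 1% FBS DMEM, stimulated with 500 pg/mL TGF-beta after compound addition. %Activity was normalised to no-cell wells (complete cell-killing) and DMSO (no toxicity), and curves were fitted and classified.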
TDP1 inh = qHTS Assay for Inhibitors of Tyrosyl-DNA Phosphodiesterase (TDP1); Tyrosyl-DNA phosphodiesterase 1 (Homo sapiens), Q9NUW8; recombinant TDP1, AlphaScreen DNA substrate cleavage; Potency, µM (highest dose often 130 µM), without a hit: top-dose activity change, negative = inhibition, hits mostly inhibitors; actives 0.28% (n = 350,000); AID 485290, 2010; also: potency is read from the fitted curve at half-maximal effect; % is scaled to controls: 0 for no effect and ±100 for the full control effect; nearly all actives have a fitted effect of over 40% in size
Target sequence (Q9NUW8 whole entry, looked up): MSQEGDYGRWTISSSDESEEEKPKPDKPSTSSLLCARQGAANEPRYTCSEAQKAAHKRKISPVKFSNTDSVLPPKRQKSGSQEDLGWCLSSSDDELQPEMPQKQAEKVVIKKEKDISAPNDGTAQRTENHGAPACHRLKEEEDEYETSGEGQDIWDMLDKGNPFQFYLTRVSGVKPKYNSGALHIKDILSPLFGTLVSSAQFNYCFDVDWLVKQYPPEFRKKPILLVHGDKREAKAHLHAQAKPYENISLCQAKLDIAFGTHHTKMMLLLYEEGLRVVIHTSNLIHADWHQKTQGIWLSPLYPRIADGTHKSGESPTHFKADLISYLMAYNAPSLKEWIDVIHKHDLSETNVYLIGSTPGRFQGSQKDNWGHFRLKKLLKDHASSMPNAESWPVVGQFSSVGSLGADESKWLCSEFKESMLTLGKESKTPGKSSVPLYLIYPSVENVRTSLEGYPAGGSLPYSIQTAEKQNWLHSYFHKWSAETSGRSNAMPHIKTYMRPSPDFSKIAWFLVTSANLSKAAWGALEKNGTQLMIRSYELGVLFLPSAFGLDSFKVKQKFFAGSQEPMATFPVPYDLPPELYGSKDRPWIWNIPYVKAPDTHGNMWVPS
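Tdp1 1 nM final; 15 min RT w/ cpd; substrate 15 nM, 5 min; beads 10 ug/ml, 10 min; AlphaScreen read. Neg ctrl: no enzyme.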
TGFb inhibitor = qHTS for Inhibitors of TGF-b | HepG2 CAGA-GFP TGF-b/SMAD3 reporter, GFP fluorescence, 18 h; TGF-beta stimulated, 500 pg/mL final | Potency, µM (top dose mostly 46.1 µM), inactives show at the top dose activity, negative = inhibition, hits mostly inhibitors | actives 1.2% (n = 410,000); also: potency is read from the fitted curve at half-maximal effect; % is scaled to controls: 0 for no effect and ±100 for the full control effect; nearly all actives have a fitted effect of over 65% in size
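Using HEPG2 CAGA-GFP reporter cells at 1000 cells/well, we pinned test compounds, stimulated with recombinant TGF-beta (500 pg/mL final) and measured total well GFP after 18 h.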
IL-1B inflam inh = qHTS for Inhibitors of Inflammasome Signaling: IL-1-beta AlphaLISA Primary Screen | AID 743279, 2014 | actives 4.7% (n = 360,000) | THP-1 LPS/ATP IL-1B secretion, AlphaLISA, 16 h; active compounds read low | activity change, % at 57.5 µM; in the data active = activity change below about -50%; inconclusive = mostly about -30% to -49%; also: % is scaled to controls: 0 for no effect and ±100 for the full control effect
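Secreted IL-1B measured by AlphaLISA bead assay after 16 h compound exposure of THP-1 cells; compounds (final up to 57.5 uM) added 1 h before LPS (250 ng/mL) and ATP (1.25 mM) stimulation; lower signal means less secretion.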
Numbers without * were called inactive; i = inactive; ? = inconclusive; / = no result given; ! = a repeat was not active; [ ] = dose if it differs, or a comment. Rows were chosen to be rich in hits. Some 19% of all compounds tested hit in one or more screens of this group. Unless noted, calls follow the shape of the dose curve; as a rule, active = well fitted curve in the direction sought with a large enough effect; inconclusive = small, poorly fitted or top-dose-only effect, or another doubt; inactive = no such curve, though single readings can be large; an effect the other way counts as inactive or inconclusive.

SMILES	TDP1 cell noCPT	DT40 TDP1 CPT	HepG2 viability	TDP1 inh	TGFb inhibitor	IL-1B inflam inh
CN(C)CCCC1Sc2ccccc2Sc2ccccc21 (configuration not stated)	?	?	-41%	/	?	-66*
O=C(Nc1ccc(F)c(Cl)c1)NC1CC1	-9%	?	-9%	/	7%	?
CCN(CC(=O)Nc1ccc(OC)cc1)CC(=O)Nc1ccc(Br)cc1F	-22%	?	8%	6%	11%	9
O=c1[nH]cnc2c1ncn2C1OC(CO)C(O)C1O (configuration not stated)	0.82µM*!	0.58µM*!	-3%	6%	-8%	-4
CC(C)(C)OC(=O)C[C@H]1C/C=C\C[C@H](CC(=O)NCCO)C(=O)N2CCC[C@@H]2COC1=O	-21%	-9%	2%	1%	0%	7
Cn1c(=O)n(C)c2cc([N+](=O)[O-])c(N3CCN(C(=O)c4ccc(F)cc4)CC3)cc21	?	18µM*	-12%	11%	-20%	30
CCOC(=O)c1nc(C)nc(Sc2n[nH]c(-c3ccc(C(C)(C)C)cc3)n2)c1C	18µM*	?	39%	1%	?	-18
COc1ccc(CCNC(=O)c2cc(S(=O)(=O)N3CCc4ccccc43)ccc2F)cc1OC	6.5µM*	12µM*	-39%	/	?	-7
CC(CC(=O)O)CC(=O)Nc1cc([N+](=O)[O-])ccc1O (configuration not stated)	-9%	15%	-1%	6%	-4%	15
COc1ccccc1NC(=O)c1sc2nc(C)c(C(=O)Nc3ccc(C)cc3C)c(-c3ccc(C)o3)c2c1N	?	?	-9%	-5%	0%	/
Cc1cc(C)c2nc(NC(=O)C3CC(=O)N(Cc4ccco4)C3)sc2c1 (configuration not stated)	?	?	14%	5%	-3%	-71*
O=C(CCc1ccccc1)Nc1nnc(-c2ccc3c(c2)CCCC3)o1	?	18µM*	-25%	0%	?	-17
COCCCn1c(=O)c2sccc2n2c(CCCC(=O)NC3CCC(C)CC3)nnc12 (configuration not stated)	?	?	-1%	-3%	-7%	/
CCc1ccc(NC(=O)c2ccc(F)c(S(=O)(=O)N(C)C3CCCCC3)c2)cc1	21µM*	?	1%	5%	-9%	/
Cc1cc(C)cc(NC(=O)Cn2c(=O)n(Cc3ccco3)c(=O)c3oc4ccccc4c32)c1	-34%	?	-2%	0%	-19%	/
Cc1cc(F)ccc1NC(=O)c1cc(S(=O)(=O)N2CCc3ccccc32)cn1C	26µM*	?	-25%	/	?	-9
O=C(C[C@H]1C[C@H](C(=O)N2CCCCC2)[C@@]2(CCc3ccccc3)c3[nH]c4cc(-c5ccco5)ccc4c3CCN2C1=O)NCc1cccc(C(F)(F)F)c1	21µM*	?	-5%	-4%[56.1 µM]	-29%	-1
COc1cc2c(cc1OC)C(C)N(CC(=O)Nc1ccc(C)c(S(=O)(=O)N3CCOCC3)c1)CC2 (configuration not stated)	16µM*	?	-8%	3%	-6%	-3
O=C1c2ccccc2C2(c3cc(C(F)(F)F)cc(C(F)(F)F)c3)NCCN12 (configuration not stated)	?	?	-11%	/	0%	-2
Cc1sc(N)nc1-c1cccs1	-8%	0%	-2%	8%	-3%	32
Cc1nc(NC(=O)c2ccco2)sc1-c1csc(Nc2ccc(Cl)cc2)n1	16µM*	21µM*	-27%	10%	-12%	-9
Cc1cccc(CSc2cn(CC(=O)N3CCCC3)c3ccccc23)c1	16µM*	26µM*	-44%	5%	?	/
Cc1cccc(NC(=S)NCCN2CCOCC2)c1C	1%	-1%	-2%	1%	-7%	7
CC(=O)N1c2ccc(S(=O)(=O)N3CCCCCC3)cc2CC1C(=O)NCc1cccc(C)c1 (configuration not stated)	-17%	?	7%	6%	?	/
COc1cc(Cl)c(NS(=O)(=O)c2ccc(-c3coc(C)n3)cc2)c(OC)c1	4.1µM*	3.7µM*	-22%	-1%	-16%	/
SMILES	TDP1 cell noCPT	DT40 TDP1 CPT	HepG2 viability	TDP1 inh	TGFb inhibitor	IL-1B inflam inh
O=C(Nc1ccccc1C(=O)NCc1ccco1)c1ccco1	1%	-1%	-5%	2%	-1%	-9
Cc1ccc(OCC(=O)N/N=C/C=C/c2ccco2)c(Br)c1	?	18µM*	-8%	4%	-13%	0
COc1ccc(CNC(=O)C2CCN(S(=O)(=O)c3ccc4c(c3)NC(=O)C(C)S4)CC2)cc1 (configuration not stated)	?	?	-12%	3%	-7%	8
COc1ccc(CN2CCCC(CO)(Cc3cccc(Cl)c3)C2)cc1OC (configuration not stated)	21µM*	-29%	-48%	/	-27%	-9
Cc1cc(F)ccc1NC(=O)C1CCCN(c2nnc(-n3c(C)ccc3C)s2)C1 (configuration not stated)	16µM*	21µM*	-25%	3%	?	/
COc1ccc(-c2cc(C(F)(F)F)n3nc(C(=O)OC(C)C)cc3n2)cc1	16µM*	23µM*	2%	-6%	48%	/
COc1ccc(CNC(=O)c2cnn(-c3nccc(-c4ccco4)n3)c2C)cc1OC	-15%	11%[9.04 µM]	/	/	/	/
CCOCc1nc(N)nc(N)c1-c1cccc(Cl)c1	7.3µM*	8.2µM*	11µM*	/	0%	11
Cc1ccc(Nc2nc(N)nc(CSc3nnnn3-c3ccccc3)n2)cc1	-16%	-1%	-27%	79µM*	0%	0
Cn1c(=O)c2c(nc(NCc3ccco3)n2CCc2ccccc2)n(C)c1=O	6.5µM*	7.3µM*	3%	-4%	?	-18
COc1ccc2cc1Oc1ccc(cc1)CC1c3c(cc(OC)c4c3Oc3cc5c(cc3O4)CCNC5C2)CCN1C (configuration not stated)	1.6µM*	2.9µM*	-103%	/	10µM*	-11
C1=C[C@@H]2CCN(Cc3ccccc3)Cc3cccc(c32)C1	?	-38%	-26%	4%	-17%	19
CC12CN(C(=O)c3cccc([N+](=O)[O-])c3)C3(C#N)CC1CCC23C (configuration not stated)	-6%	-2%	8%	/	7%	-1
CCC(=O)c1ccc(OCC(O)CNCCc2ccc(Cl)cc2)cc1 (configuration not stated)	?	?	-107%	/	?	?
